Bioassay records deposited in PubChem by National Center for Advancing Translational Sciences (NCATS).
HPGD block: blocks human HPGD enzyme activity. P15428. purified HPGD, NADH fluorescence kinetic, PGE2 substrate. Potency, µM, without a hit: top-dose activity change, negative = inhibition, hits mostly inhibitors. actives 4.3% (n = 150,000); active means well fitted inhibition curve with a large enough effect, not every such curve was filed as active; inconclusive means small, poorly fitted or top-dose-only effect, or another doubt; inactive means no such curve, though single readings can be large or run the other way; further: potency means the concentration at half of the fitted maximal effect
Target sequence (P15428 whole entry, looked up): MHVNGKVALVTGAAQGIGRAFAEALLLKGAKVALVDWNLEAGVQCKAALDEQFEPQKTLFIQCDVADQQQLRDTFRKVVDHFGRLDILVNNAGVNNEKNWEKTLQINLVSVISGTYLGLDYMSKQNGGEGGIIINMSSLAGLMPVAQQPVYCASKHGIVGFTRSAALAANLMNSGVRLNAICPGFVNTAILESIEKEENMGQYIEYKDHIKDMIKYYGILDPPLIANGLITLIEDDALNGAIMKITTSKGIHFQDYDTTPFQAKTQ
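NADH formation kinetics: reaction with 30 uM PGE2 and 1 mM NAD+ (final), 20 nM enzyme, Tris-HCl pH 8 with Tween 20, after 15 min compound preincubation at room temperature. Fluorescence change, last versus first of five reads.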
12-hLO inh: blocks human 12-lipoxygenase activity; actives 0.12% (n = 150,000); purified 12-hLO, xylenol orange hydroperoxide absorbance; Potency, µM (doses to about 57.1 µM), inactives show top-dose activity change, negative = inhibition, actives largely listed as inhibitors; P18054; further: potency means the concentration at half of the fitted maximal effect; nearly all actives have a fitted effect of over 55% in size
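Purified human 12hLO (150 nM), preincubated 15 min with compound, then 40 uM arachidonic acid for 30 min, room temperature, Hepes pH 7.0 with 0.01% Triton X-100. Hydroperoxide detected by ferrous iron/xylenol orange; 573/405 nm absorbance ratio gives reaction progress.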
IMPase Li cell: IMPase inhibition in cells with lithium potentiation; actives 0.35% (n = 210,000); CHO-M1 cells, IP1 TR-FRET (IP-One), carbachol + lithium; Potency, µM (titrated, usually from 59.4 µM), without a hit: at the top dose activity, negative = IMPase inhibition, hits mostly inhibitors; AID 1457;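 further: IP1 builds up when IMPase is blocked and the TR-FRET signal falls; potency means the concentration at half of the fitted maximal effect; plate controls were basal vehicle for no effect and high inhibitor control for full effect; nearly all actives have a fitted effect of over 50% in size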
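Steps: plate 2000 CHO-M1 cells per well and culture 16–30 h; add compound and lithium; incubate 30 min, 37C; add d2-IP1 tracer and Eu cryptate anti-IP1 antibody in lysis buffer; read after 10 min at room temperature.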
ALDH1A1 inh: ALDH1A1 (human) enzyme inhibition; Potency, µM (titrated, usually from 75.3 µM), for inactives: at the top dose activity, negative = inhibition, hits mostly inhibitors; P00352; actives 7.3% (n = 220,000); Purified ALDH1A1, NADH fluorescence, propionaldehyde substrate; active means well fitted inhibition curve with a large enough effect, not every such curve was filed as active; inconclusive means small, poorly fitted or top-dose-only effect, or another doubt; inactive means no such curve, though single readings can be large or run the other way;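 further: potency means the concentration at half of the fitted maximal effect; plate controls were no enzyme wells and a reference inhibitor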
PNC inhibitor: inhibitors of perinucleolar compartment assembly; PC3M PTB-GFP, PNC prevalence imaging, 16 h; active compounds read low; activity change (PNC), negative = inhibition, % at 10 µM; actives 3.1% (n = 140,000);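 active means readout at or below -70, meaning at least 70% loss of cells showing the perinucleolar compartment, a nuclear body marking cancer cells; inconclusive means readout between -30 and a set limit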;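 further: plate controls were DMSO wells for no effect and camptothecin positive control wells for full effect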
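Read-out is percentage of cells bearing a perinucleolar compartment, from automated 20x imaging of fixed, Hoechst-stained PC3M PTB-GFP cells. Cells were seeded 4 h, then exposed 16 h to compound (23 nl of library stock) in duplicate plates.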
IMPase cell inh: IMPase inhibition in cells. P97697. CHO-M1 cells, IP1 accumulation, HTRF TR-FRET ratio. inhibition (IP1 accumulation), % at 46.1 µM. 120,000 tested, under 10 active; active means well fitted curve in the direction sought with a large enough effect in the signal ratio, not every such curve was filed as active; inconclusive means small, poorly fitted or top-dose-only effect, or a change in a side signal; inactive means no such curve, though single readings can be large or run the other way; the % refers to the signal ratio;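 further: cells stimulated with carbachol in lithium chloride buffer; plate controls were DMSO basal wells for no effect and reference inhibitor wells for full effect; higher means more IMPase inhibition seen as more IP1 and lower FRET ratio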
Target sequence (P97697 whole entry, looked up): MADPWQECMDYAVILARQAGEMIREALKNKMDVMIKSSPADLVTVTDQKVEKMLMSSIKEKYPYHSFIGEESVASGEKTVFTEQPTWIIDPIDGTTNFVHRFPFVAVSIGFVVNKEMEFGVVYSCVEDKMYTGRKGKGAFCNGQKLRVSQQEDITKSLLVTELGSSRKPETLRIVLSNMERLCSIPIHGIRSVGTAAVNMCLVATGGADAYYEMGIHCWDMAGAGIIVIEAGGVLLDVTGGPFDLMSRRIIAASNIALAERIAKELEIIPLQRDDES
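CHO-M1, 2000 cells/well, cultured 16–30 h; cpd up to 46 uM; carbachol (50 uM solution, stimulation buffer w/ 50 mM LiCl, pH 7.4), 30 min 37C; IP-One TR-FRET, 10 min RT; Ex 320/Em 665, 620; Hill-fit AC50.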
The depositor's hits bear a star; [ ] = dose if it differs, or a comment. Shown are actives, neighbours in structure and some others; about 11% of the full set was active somewhere. Unless noted, the call rests on the fitted dose curve; in most records, active means well fitted curve in the direction sought with a large enough effect; inconclusive means small, poorly fitted or top-dose-only effect, or another doubt; inactive means no such curve, though single readings can be large; an effect the other way counts as inactive or inconclusive. Unless noted, on the % scale 0 is the no-effect control and ±100 the full control effect.

Results for O=C(CSc1n[nH]c(-c2cccs2)n1)N1CCCc2ccccc21 ?
HPGD block: 6.31µM*; 12-hLO inh: -3.7%; IMPase Li cell: -5.0%[38.3 µM]; ALDH1A1 inh: -2.6%; PNC inhibitor: 4.5; IMPase cell inh: 3.7

What do the screens show for `Cc1cccc(NC(=O)c2cnc3scc(C)n3c2=O)c1`?
HPGD block: inconclusive; 12-hLO inh: -0.5%; IMPase Li cell: 1.3%; ALDH1A1 inh: -15.1%; PNC inhibitor: 25.3; IMPase cell inh: -7.1

Results for CCCOc1ccc(C(=O)Nc2cc3c(cc2N2CCOCC2)n(C)c(=O)n3C)cc1 ?
IMPase cell inh: -4.8

Results for Cc1ccc(-c2nnc(-c3ccccc3)c(-c3ccccc3)n2)cc1 ?
HPGD block: -8.4%; 12-hLO inh: 1.7%; IMPase Li cell: 9.4%; ALDH1A1 inh: inconclusive; PNC inhibitor: 0.3

How did CCCCNC(=O)c1ccc(Cc2nc3ccccc3[nH]2)cc1 do in these assays?
HPGD block: -5.0%; 12-hLO inh: 4.0%; ALDH1A1 inh: -3.4%

Results for COC(=O)C1(C(=O)OC)CC2=CCC3C(=O)N(c4ccccc4)C(=O)C3C2Cc2ccccc2[C@@H]1C[N+](=O)[O-] (some centres undefined) ?
HPGD block: -2.5%; 12-hLO inh: 0.5%; IMPase Li cell: -0.2%; ALDH1A1 inh: -12.6%

How did NC(=O)/C=C\C(=O)Nc1cccc(C(F)(F)F)c1 do in these assays?
HPGD block: -25.6%; 12-hLO inh: -4.9%; IMPase Li cell: 3.5%[38.3 µM]; ALDH1A1 inh: 2.82µM*; PNC inhibitor: 16.4; IMPase cell inh: -3.7

Results for COC(=O)c1ccc(NC(=O)CN(Cc2ccccc2)S(=O)(=O)c2ccc(Cl)cc2)cc1 ?
IMPase cell inh: 4.5

What do the screens show for `COc1cc2c3c(c1)C1(C(=O)N3C(C)(C)C=C2C)C(C#N)=C(N)Oc2cc(O)ccc21` (centres undefined)?
HPGD block: -16.9%; 12-hLO inh: -18.7%; IMPase Li cell: -7.1%[38.3 µM]; ALDH1A1 inh: 2.6%; PNC inhibitor: inconclusive; IMPase cell inh: -5.2

Results for O=c1cc(CSc2nnc(-c3ccco3)o2)c2ccccc2[nH]1 ?
HPGD block: 20µM*; 12-hLO inh: 0.5%; IMPase Li cell: 22.7%[38.3 µM]; ALDH1A1 inh: -2.5%; PNC inhibitor: 24.6; IMPase cell inh: inconclusive

Results for CCCn1cnc2c(c1=O)c1nc3ccccc3nc1n2Cc1ccccc1OC ?
HPGD block: inconclusive; 12-hLO inh: -1.6%; IMPase Li cell: 13.3%[38.3 µM]; ALDH1A1 inh: 3.98µM*; PNC inhibitor: inconclusive; IMPase cell inh: 7.9

Results for O=C(CNc1ccc(Br)cc1)c1ccc(O)cc1 ?
IMPase Li cell: -3.9%; ALDH1A1 inh: 11.2µM*

What do the screens show for `C=C(C)COc1ccc(-c2nc(N)ncc2-c2ccc(OC)cc2)c(O)c1`?
HPGD block: inconclusive; 12-hLO inh: -2.3%; IMPase Li cell: 40.5%[38.3 µM]; ALDH1A1 inh: inconclusive; PNC inhibitor: 55.3; IMPase cell inh: 9.0

What do the screens show for `Cc1nc(NC(C)C)c2cnn(CCc3ccccc3)c2n1`?
HPGD block: -0.5%; 12-hLO inh: 2.0%; IMPase Li cell: 4.3%[38.3 µM]; ALDH1A1 inh: 4.4%; PNC inhibitor: -6.6; IMPase cell inh: -3.0

How did COc1ccc(Oc2ncc3nc(-c4ccc(OC)cc4)c(=O)n(C4CC4)c3n2)cc1 do in these assays?
IMPase Li cell: 3.2%; ALDH1A1 inh: inconclusive

Results for COc1ccc(NC(=O)C2CCCN2C(=O)OC(C)(C)C)cc1 (centres undefined) ?
IMPase Li cell: 4.4%; ALDH1A1 inh: 3.6%

What do the screens show for `CCOC(=O)CC(=O)CSc1ncnc2c1cnn2-c1ccccc1`?
HPGD block: -18.6%; 12-hLO inh: -13.7%; IMPase Li cell: -24.6%[38.3 µM]; ALDH1A1 inh: 22.4µM*; PNC inhibitor: 3.4; IMPase cell inh: inconclusive

Results for COc1cc(C)c(CNc2cccc(C)c2)cc1C ?
HPGD block: -21.9%; 12-hLO inh: -9.3%; IMPase Li cell: 35.8%[38.3 µM]; ALDH1A1 inh: 14.1µM*; PNC inhibitor: inconclusive; IMPase cell inh: -4.5

What do the screens show for `O=S(=O)(c1ccc(N2CCCC2)cc1)C(F)(F)F`?
HPGD block: -4.9%; 12-hLO inh: -3.4%; IMPase Li cell: 25.2%[38.3 µM]; ALDH1A1 inh: -0.8%; PNC inhibitor: -23.8; IMPase cell inh: 3.8

Results for CC(C)(C)OC(=O)N1CCC(c2cc(=O)n3[nH]c(-c4ccc(Cl)cc4)cc3n2)CC1 ?
HPGD block: -14.2%; 12-hLO inh: 3.4%; IMPase Li cell: -8.3%[38.3 µM]; ALDH1A1 inh: 7.2%; PNC inhibitor: -83.8*; IMPase cell inh: 0.2

Results for Cc1ccc2[nH]c(C(=O)NN=C3CCCCC3)c(-c3ccccc3)c2c1 ?
IMPase Li cell: 6.9%; ALDH1A1 inh: 1.41µM*

Results for CC(=O)NS(=O)(=O)c1ccc(NC(=O)c2cc(-c3ccc(C)cc3)nc3ccccc23)cc1 ?
HPGD block: -20.4%; 12-hLO inh: -6.5%; IMPase Li cell: -1.1%; ALDH1A1 inh: inconclusive; PNC inhibitor: inconclusive; IMPase cell inh: -15.0

What do the screens show for `CC(C)c1ccc(Cn2ccc3c4c(N)nc(NC5CC5)nc4ccc32)cc1`?
HPGD block: inconclusive; 12-hLO inh: -3.0%; IMPase Li cell: 10.9%; ALDH1A1 inh: 1.8%; IMPase cell inh: 2.8

How did c1ccc(Cc2noc(CN3CCN(CCOc4ccccc4)CC3)n2)cc1 do in these assays?
IMPase Li cell: 6.9%; ALDH1A1 inh: -0.2%

Results for Cc1ccccc1NC(=O)C(=O)N/N=C/c1cccc(Br)c1 ?
HPGD block: -3.5%; 12-hLO inh: 4.1%; IMPase Li cell: -7.1%; ALDH1A1 inh: 17.0%; PNC inhibitor: -113.8*

What do the screens show for `CCCOc1ccc(N)cc1N`?
HPGD block: -14.1%; 12-hLO inh: -10.3%; IMPase Li cell: 24.3%[38.3 µM]; ALDH1A1 inh: 5.62µM*; PNC inhibitor: -127.5*; IMPase cell inh: 27.2

What do the screens show for `COc1ccccc1/C=C\C=N\n1c(-c2ccc(Cl)cc2Cl)n[nH]c1=S`?
HPGD block: 3.98µM*; 12-hLO inh: inconclusive; IMPase Li cell: 5.8%; ALDH1A1 inh: -4.2%; PNC inhibitor: 19.8
